Laboratory results taken from PubChem BioAssay (NCI).
This is part of a sample that, as a whole, favours compounds with a hit. Of some 83,000 tested, about 20% had one in any assay.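 Cells were grown in 96-well plates and exposed to the test compound at a single concentration for 48 hours; results are reported as percent growth, with values below 10 considered active.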 Calls of active or inactive are those of the source.

Experiments:
Experiment in all cases: NCI-60 one-dose screen, 48 h (100 = growth as untreated, 0 = no growth, -100 = all killed)
Conditions in all cases: 10 µM
[1] = tested on: SK-MEL-2 melanoma
[2] = tested on: EKVX NSCLC
[3] = tested on: SN12C renal
[4] = tested on: UO-31 renal
[5] = tested on: TK-10 renal
[6] = tested on: ACHN renal
[7] = tested on: CAKI-1 renal
[8] = tested on: A498 renal
[9] = tested on: CCRF-CEM leukemia
[10] = tested on: MOLT-4 leukemia
[11] = tested on: SR leukemia
[12] = tested on: RPMI-8226 leukemia
[13] = tested on: OVCAR-8 ovarian
[14] = tested on: OVCAR-5 ovarian
[15] = tested on: OVCAR-4 ovarian
[16] = tested on: SK-OV-3 ovarian
[17] = tested on: IGROV1 ovarian
[18] = tested on: OVCAR-3 ovarian
[19] = tested on: HS 578T breast
[20] = tested on: NCI/ADR-RES ovarian

Measured: growth

O=c1oc2ccccc2cc1-c1csc(N=Nc2c(O)[nH]c3ccc(Br)cc23)n1
inactive: [1] 60.3% | [2] 73.7% | [3] 85.3% | [4] 82.7% | [5] 86.8% | [6] 48.8% | [7] 84.5% | [8] 54.1% | [9] 99.8% | [10] 103% | [11] 97.1% | [12] 99.7% | [13] 79.1% | [14] 98.9% | [15] 87.2% | [16] 91.9% | [17] 79.5% | [18] 89.7% | [19] 33.7% | [20] 76.2%

COc1ccc(CN2[C@H](C(=O)NCCCCCCC(=O)NO)Cc3c([nH]c4ccccc34)[C@H]2C2CC2)cc1
inactive: [2] 16.8% | [9] 19.7% | [10] 12.2% | [11] 16% | [12] 15.7% | [15] 40.6% | [20] 61.9%
active: [1] -16.7% | [3] 7.85% | [4] 7.67% | [5] -19.7% | [6] 0.712% | [7] 4% | [8] -38.3% | [13] 2.69% | [14] -21.2% | [16] -33.5% | [17] -42.4% | [18] 3.23% | [19] -1.3%

COc1cc(/C=C/C(=O)c2ccc(S(=O)(=O)NCCNc3nc(Nc4ccc(F)cc4)nc(N(C)C)n3)cc2)cc(OC)c1OC
inactive: [1] 98.4% | [2] 48.4% | [4] 40.2% | [5] 66.3% | [7] 20.1% | [8] 81.3% | [15] 22.8% | [16] 109% | [19] 67.3% | [20] 46.6%
active: [3] -32.1% | [6] -49% | [9] 8.16% | [10] 8.5% | [11] 3.14% | [12] 7.35% | [13] -65% | [14] -23.4% | [17] -48.9% | [18] -88.1%

Cc1cc2nc3c4ccccc4n(CCO)c3nc2cc1C
inactive: [1] 101% | [2] 84.5% | [3] 43.5% | [4] 28.6% | [5] 165% | [7] 55.4% | [8] 61.6% | [9] 71.6% | [10] 78.4% | [11] 27.2% | [12] 93% | [13] 72.7% | [14] 103% | [16] 81.7% | [17] 58.4% | [18] 78.7% | [19] 48.3% | [20] 62.3%
active: [6] -6.25% | [15] -43.7%

C=C1CCC2C3(C)COC(c4cc(F)cc(F)c4)OC3CCC2(C)C1C/C=C1/C(=O)OCC1O (stereo not given)
inactive: [8] 106% | [9] 15.1% | [12] 14.1% | [16] 25%
active: [1] -60.8% | [2] -42.8% | [3] -31.6% | [4] -97.1% | [5] -86.3% | [6] -99.6% | [7] -73.2% | [10] 8.72% | [11] 7.75% | [13] -83.1% | [14] -21.3% | [15] -11% | [17] -49.8% | [18] -76.9% | [19] -24.1% | [20] -11.1%

Nc1nc(Nc2ccccc2)nn1Cc1c(Cl)cccc1Cl
inactive: [1] 49.2% | [2] 20.2% | [3] 44.5% | [4] 11.8% | [5] 53.8% | [6] 13.9% | [7] 27.9% | [9] 26.5% | [10] 18.6% | [11] 25% | [12] 27.1% | [13] 42.3% | [14] 46.6% | [15] 39.7% | [16] 51.3% | [17] 11.2% | [18] 54.6% | [19] 29.3% | [20] 10.6%
active: [8] -3.12%

O=C(CNc1nc(-c2ccccc2)cs1)Nc1ccc([N+](=O)[O-])cc1Cl
active: [20] -7%
inactive: [1] 20.1% | [2] 18.5% | [3] 13.4% | [4] 25.5% | [5] 52.9% | [6] 38.8% | [7] 44.9% | [8] 55% | [9] 15.3% | [10] 11% | [11] 16.7% | [12] 15.5% | [13] 30.4% | [14] 36.4% | [15] 45.4% | [16] 35.8% | [17] 33.9% | [18] 23.4% | [19] 17.6%

Cc1ccc(-c2ccc(SCC(=O)Nc3ccc(S(N)(=O)=O)cc3Br)nn2)cc1
active: [13] -29.8% | [18] -63.8%
inactive: [1] 80.6% | [2] 62.5% | [3] 39.5% | [4] 70.6% | [5] 84.7% | [6] 11.7% | [7] 56.9% | [8] 87.2% | [9] 93.4% | [10] 89.9% | [11] 75.3% | [12] 67.8% | [14] 42% | [15] 19.5% | [16] 101% | [17] 45.1% | [19] 31.9% | [20] 65%

CN1C(=O)N(C)C2SC(N/N=C/c3cccs3)=NC21 (stereo not given)
active: [1] 9.78% | [18] -54% | [20] -15.2%
inactive: [2] 56.2% | [3] 26.5% | [4] 40.3% | [5] 63.7% | [6] 38.8% | [7] 20.8% | [8] 65.6% | [9] 20.3% | [10] 33.4% | [11] 13.4% | [12] 51.9% | [13] 34.4% | [14] 42.5% | [15] 57.9% | [16] 40.7% | [17] 36.7% | [19] 25.3%

Nc1cc(-c2cccc(C(=O)NCc3ccc4c(c3)OCO4)c2)ccn1
inactive: [1] 105% | [2] 76.8% | [3] 104% | [4] 71.9% | [5] 103% | [6] 97% | [7] 92.3% | [8] 106% | [9] 98.9% | [10] 91.1% | [11] 76.1% | [12] 80.6% | [13] 103% | [14] 121% | [15] 90.1% | [16] 107% | [17] 112% | [18] 98.5% | [19] 94.4% | [20] 88.5%

C=C1CCC2C3(C)COC(c4ccccc4F)OC3CCC2(C)C1C/C=C1/C(=O)OCC1O (stereo not given)
active: [1] -59.2% | [2] -51.6% | [3] -40.9% | [4] -96.5% | [5] -67.1% | [6] -99.4% | [7] -40.7% | [10] 9.47% | [13] -54.3% | [14] -42.8% | [17] -45.8% | [18] -79.1% | [19] -0.635% | [20] -23%
inactive: [8] 101% | [9] 15.1% | [11] 11.6% | [12] 13.4% | [15] 22.2% | [16] 26.3%

CN(C)c1ccc(/C=C/c2nc3ccccc3c(=O)n2CC(=O)Nc2ccc(Cl)cc2)cc1
inactive: [1] 94.9% | [2] 80% | [3] 76.4% | [4] 87.4% | [5] 83.1% | [6] 43.3% | [7] 53.1% | [8] 76.1% | [9] 88.6% | [10] 74.7% | [11] 81.2% | [12] 88.1% | [14] 75.4% | [16] 84.8% | [17] 88.3% | [18] 42.2% | [19] 17.1% | [20] 22.4%
active: [13] 2.8% | [15] 7.27%

CC(C)c1ccc(C(=O)Nc2sc3c(c2C(N)=O)CCC(=O)C3=O)cc1
inactive: [1] 98.8% | [2] 87.9% | [3] 94.7% | [4] 59.7% | [5] 125% | [6] 93.6% | [7] 91.9% | [8] 130% | [9] 86.4% | [10] 72.4% | [11] 72.8% | [12] 85% | [13] 94.2% | [14] 114% | [15] 91.5% | [16] 89.4% | [17] 72.4% | [18] 87% | [19] 93.7% | [20] 97.4%

COc1ccccc1C(=O)NNC(=O)CSc1nc2c(c(=O)[nH]1)CCCC2
inactive: [1] 112% | [2] 91.5% | [3] 102% | [4] 61.9% | [5] 132% | [6] 98.8% | [7] 84.5% | [8] 153% | [9] 96.8% | [10] 105% | [11] 96.4% | [12] 98.1% | [13] 109% | [14] 108% | [15] 105% | [16] 94.1% | [17] 92.5% | [18] 102% | [19] 108% | [20] 104%

CC(=O)Nc1ccc(-c2cn(-c3cccc(C(=O)Nc4ccc(Cl)c(C(F)(F)F)c4)c3)nn2)cn1
active: [1] -38.3% | [2] -30.2% | [3] -48.4% | [4] -56% | [5] -18% | [6] -52.5% | [7] -27.8% | [8] -63.1% | [10] 7.02% | [13] -32.7% | [14] -17.8% | [15] -74.9% | [16] -3.46% | [17] -54% | [18] -75.9% | [19] -12%
inactive: [9] 30% | [11] 16.1% | [12] 16.2% | [20] 41.6%

COc1ccc(/C(CSc2nnc(-c3c[nH]c4ccccc34)n2-c2ccccc2)=N/O)cc1
inactive: [2] 15.1% | [3] 45.8% | [4] 18.2% | [5] 42.7% | [6] 22.3% | [7] 20.1% | [8] 69.8% | [9] 16.5% | [10] 16.7% | [11] 10.9% | [13] 29.7% | [14] 55% | [15] 16.8% | [16] 52.1% | [17] 43.1% | [18] 30.5% | [19] 38.8% | [20] 38.2%
active: [1] 5.87% | [12] 9.81%
